Data on nine compounds can be found in PubChem BioAssay (NCATS).

“And” between values parts separate entries of the source, which are not always exact repeats. Identical values can stand only once. Unmarked numbers belong to inactive results. Records with an inconclusive call do not appear. The source made the active and inactive calls. Unless noted, the call rests on the fitted dose curve; in most records, active means well fitted curve in either direction with a large enough effect (not every such curve was filed as active); inconclusive means small, poorly fitted or top-dose-only effect, or another doubt; inactive means flat fitted curve, though single readings scatter. Numbered stars: 1 amine (or outer) side, 2 acyl side, 3 side chain; on linkers, the order of the positions; unused ones are H or OH. Bridge positions count the residues as written; N and C are the ends. Square brackets hold non-standard residues; d marks the D form. Peptide text beside a SMILES is read from it. I, II: the chains in the order shown. Actinocin(9to1) = Cc1c2oc3c(C)ccc(C(=O)[*:1])c3nc-2c(C(=O)[*:2])c(N)c1=O; NMeV = CN[C@H](C(=O)O)C(C)C; Sar = CNCC(=O)O

A short description of assay [1]: AP1 Signaling Pathway (AID 357).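 Further: ME-180 reporter cells stimulated with EGF at its EC50 level; on the % scale 0 is the no-effect control and ±100 the full control effect.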 Particulars: ME-180 AP-1-bla reporter, EGF-induced, beta-lactamase ratio, 5 h. The procedure, abridged:
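Titration-series screen for positive or negative modulators of EC50 EGF-induced signaling in ME-180 cells carrying an AP-1-driven beta-lactamase reporter. After 5 hours at 37 degrees Celsius, CCF4 460nm/530nm emission ratio gave %Activity; AC50 values derived.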

Assay [2] deals with Mitogen-activated protein kinase 10 (Mus musculus) (UniProt Q61831). Nature of the assay: JNK3 AlphaScreen Assay (AID 530).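 Further: kinase came from lysate of stimulated human HepG2 cells; signal reports phosphorylation of biotinylated GST-cJun 1-79 at Ser73 with 10 µM ATP; on the % scale 0 is the no-effect control and ±100 the full control effect.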 An outline of the steps:
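Phosphorylation of biotinylated GST-cJun(1-79) at Ser73 is measured by AlphaScreen proximity luminescence. Enzyme is JNK3 in HepG2 lysates activated with interleukin-1beta and tumor necrosis factor alpha; ATP is 10 uM final.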

A short description of assay [3]: NFAT Signaling Pathway (AID 444).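 Further: carbachol stimulus at about its EC50 of 1 µM final; on the % scale 0 is the no-effect control and ±100 the full control effect.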 The settings on record: Jurkat NFAT-bla M1, carbachol, beta-lactamase ratio, 5 h. The procedure, abridged: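 Jurkat cells carrying an NFAT-driven β-lactamase reporter and co-transfected muscarinic M1 receptor were treated with compound plus carbachol (1 uM final, an EC50 level) for 5 h at 37 °C. CCF4 loading followed for 1 h at RT; 460/530 nm ratio gave %activity.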

A short description of assay [4]: Stat Signaling Pathway (AID 446).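 Further: ME-180 cervical cancer cells given 40 pM IL-6 alongside compound; SIE-controlled beta-lactamase reporter measured as 460/530 nm FRET emission ratio; on the % scale 0 is the no-effect control and ±100 the full control effect.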 The settings on record: ME-180 (cervical carcinoma) SIE beta-lactamase reporter, IL-6 stimulated, 5 h. The procedure, abridged: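 Compound effects on IL-6-induced STAT reporter activity were measured in ME-180 cells. After overnight culture, cells were co-treated with 40 pM IL-6 for 5 hrs before beta-lactamase substrate loading at room temperature.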

The target in assay [5] is Glucocorticoid receptor (Homo sapiens) (UniProt P04150). Nature of the assay: GR-EFC Redistribution (AID 451; calls by dose curve; further: potency means the concentration at half of the fitted maximal effect). Particulars: CHO-K1 GR-EFC translocation, beta-gal luminescence, 2 h. An outline of the steps: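 CHO-K1 cells stably expressing nuclear-localized β-gal enzyme acceptor and GR fused C-terminally to the enzyme donor fragment; ligand-driven nuclear translocation restores β-gal by complementation. Compounds titrated up to 46 uM final, 2 h at 37 °C; luminescence read.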

The target of assay [6] is Cytochrome P450 1A2 (Homo sapiens) (UniProt P05177). Nature of the assay: p450-cyp1a2 (AID 410; calls by dose curve;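 further: -100% = full effect of reference inhibitor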). An outline of the steps:
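O-Demethylation of luciferin 6' methyl ether by human CYP1A2 is monitored as luciferase luminescence. Substrate sits at Km (100uM); enzyme is 20nM. Values are scaled to 57 uM furafylline as maximal inhibition.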

Assay [7] deals with Glucocorticoid receptor (Homo sapiens) (UniProt P04150). Nature of the assay: GR-GFP Redistribution (AID 450;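 active means compounds whose dose series gives a full or clear partial fitted curve of increased nuclear translocation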; further: potency means the concentration at half of the fitted maximal effect). Particulars: U2OS GR-GFP nuclear translocation, laser cytometry, 2 h.
Assay [8] can be described thus: Cell Viability - BJ (AID 421; calls by dose curve;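 further: potency means the concentration at half of the fitted maximal effect; cells exposed to compound for 40 hours at 37 °C before readout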). Particulars: BJ fibroblast viability, qHTS. An outline of the steps:
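Luminescent ATP signal (CellTiter-Glo, 20 min at room temperature) served as the read-out of viable BJ cells after 40 hours of compound treatment. Responses were scaled between DMSO and 100 uM tamoxifen, and AC50 values were obtained by Hill modeling.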
On the technique in general: qHTS replaces the single test concentration by a dilution series.

A short description of assay [9]: Cell Viability - Jurkat (AID 426;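 active means dose-dependent loss of cell ATP signal giving a full or clear fitted curve, ranked by lower potency value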;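 further: potency means the concentration at half of the fitted maximal effect; cells exposed to compound for 40 hours at 37 °C before ATP read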). Particulars: qHTS. An outline of the steps:
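Cells of the human T-cell leukemia line Jurkat (E6-1) are seeded at 5000 per well, treated with compound across a concentration range for 40 hours at 37 °C, then lysed with CellTiter-Glo; luminescence reports ATP.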

Assay [10] can be described thus: Cell Viability - Hek293 (AID 427;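 active means compounds whose dose-response curve shows a full or clear partial loss of cell viability, called from curve shape rather than a numeric limit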;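 further: potency means the concentration at half of the fitted maximal effect; cells exposed to compound for 40 hours at 37 °C before reading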). The settings on record: qHTS. An outline of the steps: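 Luminescent ATP read-out (CellTiter-Glo, 20 min RT) after 40 hr compound exposure at 37 °C in complete medium. Signal normalized to DMSO (basal) and 100 uM tamoxifen (100% inhibition); concentration-response fitted with the standard Hill equation to give AC50.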
A short description of assay [11]: Cell Viability - HepG2 (AID 433; calls by dose curve;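 further: potency means the concentration at half of the fitted maximal effect; potency for ATP loss meaning cytotoxicity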). Particulars: qHTS. An outline of the steps: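 ATP luminescence (CellTiter-Glo) after 40 h compound exposure, 37 °C, HepG2, 1500 cells/well, complete medium. Normalized: DMSO = basal, 100 uM tamoxifen = 100% inhibition. AC50 via standard Hill equation.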
Assay [12] can be described thus: Cell Viability - MRC5 (AID 434; calls by dose curve;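 further: potency means the concentration at half of the fitted maximal effect; potency reflects cytotoxicity seen as loss of intracellular ATP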). The settings on record: MRC5 lung fibroblast viability, qHTS. The procedure, abridged:
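Decrease in intracellular ATP, quantified by luciferase light output, reflects compound toxicity toward MRC5 cells exposed for 40 hr in complete culture medium. Concentration-response curves, scaled between DMSO and 100 uM tamoxifen, gave AC50 values.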

The nature of assay [13]: Cell Viability - SK-N-SH (AID 435; calls by dose curve; further: potency means the concentration at half of the fitted maximal effect). The settings on record: SK-N-SH neuroblastoma cell viability qHTS. An outline of the steps:
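CellTiter-Glo ATP luminescence, 20 min RT read; cells pre-plated 5 hr, compound 40 hr at 37 °C, 1500 cells/well, complete medium. Normalized DMSO = 0, 100 uM tamoxifen = 100% inhibition; Hill-fit AC50.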

Assay [14] in a line: Cell Viability - N2a (AID 540; active means well fitted curve in the direction sought with a large enough effect; an effect the other way counts as inactive or inconclusive;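 further: plate controls were DMSO alone for no effect and tamoxifen control for full effect; nearly all actives have a fitted effect of over 45% in size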). Particulars: N2a mouse neuroblastoma cell viability; activity change, negative = cytotoxicity: at 92.2 µM (top of the series). The procedure, abridged:
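Cytotoxicity was scored as loss of cellular ATP in N2a cells, a mouse neuroblastoma line. Compounds are applied in a qHTS concentration series for 40 hr at 37 °C.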

Assay [15] can be described thus: Cell Viability - NIH 3T3 (AID 541; active means well fitted curve in the direction sought with a large enough effect; an effect the other way counts as inactive or inconclusive;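 further: plate controls were DMSO alone for no effect and tamoxifen positive control for full effect; nearly all actives have a fitted effect of over 25% in size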). Particulars: NIH 3T3 cell viability, qHTS; activity change, negative = cytotoxicity: at 92.2 µM (top of the series). The procedure, abridged: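 Cells seeded at 1000/well, rested 5 hr at 37 °C, then dosed and incubated 40 hr at 37 °C. CellTiter-Glo added, 20 min room temperature, luminescence read. AC50 by Hill fit.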
Assay [16] in a line: Cell Viability - HUV-EC-C (AID 542; active means well fitted curve in the direction sought with a large enough effect; an effect the other way counts as inactive or inconclusive; further: on the % scale 0 is the no-effect control and ±100 the full control effect; nearly all actives have a fitted effect of over 35% in size). The procedure, abridged:
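Cells were seeded at 1000 per well and incubated 5 hr at 37 °C before compound addition. After 40 hr at 37 °C, CellTiter-Glo reagent was added for 20 min and luminescence read. AC50 values came from Hill-equation modelling.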

Assay [17] in a line: Cell Viability - H-4-II-E (AID 543; active means well fitted curve in the direction sought with a large enough effect; an effect the other way counts as inactive or inconclusive; further: nearly all actives have a fitted effect of over 35% in size; further: potency means the concentration at half of the fitted maximal effect). An outline of the steps:
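Cells seeded at 1500 per well and rested 5 hr; compounds added; 40 hr incubation at 37 °C; CellTiter-Glo added, 20 min at room temperature; luminescence read. Hill-equation fits gave AC50.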

Assay [18] can be described thus: Cell Viability - SH-SY5Y (AID 544; active means well fitted curve in the direction sought with a large enough effect; an effect the other way counts as inactive or inconclusive;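 further: 0% = DMSO alone and -100% = 100 µM tamoxifen; nearly all actives have a fitted effect of over 55% in size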). The settings on record: SH-SY5Y neuroblastoma cell viability; viability change, negative = cytotoxic: at 92.2 µM (top of the series). The procedure, abridged:
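Cells were plated at 1500 per well and allowed 5 hr at 37 °C. Compounds were added across a concentration range and incubated 40 hr at 37 °C. CellTiter-Glo was added for 20 min at room temperature before luminescence reading.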

A short description of assay [19]: Cell Viability - Renal Proximal Tubule (AID 545; active means well fitted curve in the direction sought with a large enough effect; an effect the other way counts as inactive or inconclusive; further: nearly all actives have a fitted effect of over 40% in size; further: potency means the concentration at half of the fitted maximal effect;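 on activity change, negative = cytotoxicity: 0% = DMSO only and -100% = 100 µM tamoxifen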). Particulars: renal proximal tubule cells viability, primary cells of rat origin; activity change, negative = cytotoxicity: at 91.7 µM (top of the series). An outline of the steps: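 Rat kidney proximal tubule cells, freshly isolated; 1000 cells/well, 5 hr settle, compound 40 hr 37 °C. CellTiter-Glo 20 min RT, luminescence read. AC50 by standard Hill fit.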

Glucocorticoid receptor (Homo sapiens), sequence (P04150 whole entry, looked up, the tested form may be a part): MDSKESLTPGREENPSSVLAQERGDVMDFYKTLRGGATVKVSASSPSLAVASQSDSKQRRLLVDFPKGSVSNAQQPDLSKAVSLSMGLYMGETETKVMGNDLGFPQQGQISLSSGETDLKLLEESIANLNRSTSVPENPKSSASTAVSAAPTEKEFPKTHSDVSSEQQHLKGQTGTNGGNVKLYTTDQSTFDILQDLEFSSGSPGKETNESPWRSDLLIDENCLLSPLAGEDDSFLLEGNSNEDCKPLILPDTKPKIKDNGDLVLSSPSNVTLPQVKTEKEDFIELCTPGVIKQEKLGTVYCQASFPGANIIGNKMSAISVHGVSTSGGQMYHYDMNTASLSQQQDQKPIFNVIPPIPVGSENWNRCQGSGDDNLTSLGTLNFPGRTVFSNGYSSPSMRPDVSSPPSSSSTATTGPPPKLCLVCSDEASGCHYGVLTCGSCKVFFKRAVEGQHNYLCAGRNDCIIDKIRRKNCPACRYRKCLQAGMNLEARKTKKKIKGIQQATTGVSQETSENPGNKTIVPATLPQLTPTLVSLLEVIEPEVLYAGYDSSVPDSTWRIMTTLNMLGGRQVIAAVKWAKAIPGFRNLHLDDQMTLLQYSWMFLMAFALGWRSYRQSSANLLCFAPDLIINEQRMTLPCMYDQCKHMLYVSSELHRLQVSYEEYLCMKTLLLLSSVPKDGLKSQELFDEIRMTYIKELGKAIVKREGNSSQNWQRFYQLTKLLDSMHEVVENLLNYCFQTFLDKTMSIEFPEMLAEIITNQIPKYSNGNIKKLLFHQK
Cytochrome P450 1A2 (Homo sapiens), sequence (P05177 whole entry, looked up): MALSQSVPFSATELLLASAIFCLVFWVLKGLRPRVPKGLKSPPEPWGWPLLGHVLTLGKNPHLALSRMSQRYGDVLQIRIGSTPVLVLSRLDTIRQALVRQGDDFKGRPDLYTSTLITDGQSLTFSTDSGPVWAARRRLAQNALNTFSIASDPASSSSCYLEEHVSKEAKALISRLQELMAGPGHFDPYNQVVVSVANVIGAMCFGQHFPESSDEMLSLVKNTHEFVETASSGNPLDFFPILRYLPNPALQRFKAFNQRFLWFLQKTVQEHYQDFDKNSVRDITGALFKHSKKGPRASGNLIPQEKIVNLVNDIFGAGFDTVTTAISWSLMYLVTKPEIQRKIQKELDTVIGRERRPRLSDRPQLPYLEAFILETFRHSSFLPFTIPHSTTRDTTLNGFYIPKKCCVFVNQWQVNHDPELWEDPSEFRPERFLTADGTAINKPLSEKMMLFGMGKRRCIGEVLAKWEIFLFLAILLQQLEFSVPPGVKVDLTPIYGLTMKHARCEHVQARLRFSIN

In the case of `CCCCOc1ccc(OCCCN2CCOCC2)cc1`, in assay [1] (at 17.2 µM (top of the series)), the activity change, negative = inhibition was 5.36% and -1.05%. Moreover, the compound was called inactive in assay [2].
With `Nc1cc(Cl)c(NC2=NCCN2)c(Cl)c1`, the activity change, negative = inhibition in assay [1] (at 38 µM (top of the series)) is 2.68%; in [3] (at 38 µM (top of the series)) it was -7.69%. In [4] (at 38 µM (top of the series)), the activity, negative = inhibition was -3.42%. Further, in [5], the Potency is above 46 µM. In addition, the result in assay [2] was inactive.
Take `Nc1nc2ncc(CNc3ccc(C(=O)N[C@@H](CCC(=O)O)C(=O)O)cc3)nc2c(=O)[nH]1`: the Potency entry in assay [6] is “inactive”. The activity change, negative = inhibition in assay [3] (at 17.2 µM (top of the series)) is 2.08%. In addition, in assay [7], the Potency was above 20.6 µM. In addition, the call in [2] was inactive.
Turning to `CC(CCc1ccccc1)NCC(O)c1ccc(O)c(C(N)=O)c1` (stereo not drawn), the activity change, negative = inhibition was 5.69% in assay [1] (at 17.2 µM (top of the series)) and 9.12% in assay [3] (at 17.2 µM (top of the series)). Besides, the activity, negative = inhibition in assay [4] (at 17.2 µM (top of the series)) was 9.7%. The Potency in assay [7] is above 20.6 µM.
For the compound `Nc1ccc(C(=O)O)cc1`, the Potency in [8], in assay [9], in [10], in assay [11], in assay [12] and in assay [13] was above 92 µM in each case. In [2], the compound was classed as inactive. Moreover, the Potency result in assay [14], in [15], in assay [16], in assay [17] and in [18] was “inactive” in each case. For the same compound, the activity change, negative = cytotoxicity in assay [19] is -7.22%.
For `CC(O)C(=O)O` (stereo not drawn), the Potency in assay [8], in [9], in [10], in assay [11], in assay [12] and in assay [13] was above 92 µM each time. For the same compound, the outcome in assay [2] was inactive. The Potency result in assay [14], in [15], in [16], in assay [17] and in assay [18] was “inactive” in each case. Moreover, the activity change, negative = cytotoxicity in assay [19] was -2.48%.
Consider `Cc1c2oc3c(C)ccc(C(=O)N[C@@H]4C(=O)N[C@H](C(C)C)C(=O)N5CCC[C@H]5C(=O)N(C)CC(=O)N(C)[C@@H](C(C)C)C(=O)O[C@@H]4C)c3nc-2c(C(=O)N[C@@H]2C(=O)N[C@H](C(C)C)C(=O)N3CCC[C@H]3C(=O)N(C)CC(=O)N(C)[C@@H](C(C)C)C(=O)O[C@@H]2C)c(N)c1=O` (I: T[dV]P[Sar][NMeV] / II: T[dV]P[Sar][NMeV]; ester I:1-I:C, II:1-II:C; linker I:N-II:N via Actinocin(9to1)), for which the Potency was 0.00132 µM (active) in assay [8]; 0.0015 µM (active) in assay [9]; 0.00102 µM (active) in assay [10]; above 92 µM in [11]; above 92 µM in assay [12]; above 92 µM in assay [13]. Further, the Potency in [17] was 0.00398 µM (active); in [19], 0.001 µM (active). In addition, the call in assay [2] was inactive. Further, the Potency entry in assay [16] is “inactive”.
Regarding `CCCCCCCCCCCCCCCC[N+](C)(C)CCN(Cc1ccc(OC)cc1)c1ncccn1`, in assay [3] (at 17.2 µM (top of the series)), the activity change, negative = inhibition is 8.86%. In addition, the activity, negative = inhibition in [4] (at 17.2 µM (top of the series)) was 11.5%. For the same compound, the Potency in assay [5] is above 20.6 µM. For the same compound, the compound was called inactive in [2].
Take `CCC(C(=O)OCCN(CC)CC)c1ccccc1` (stereo not drawn): the activity change, negative = inhibition in assay [3] (at 17.2 µM (top of the series)) is -83.4% (active). In addition, the activity, negative = inhibition in assay [4] (at 17.2 µM (top of the series)) is 2.13%. For the same compound, in [7], the Potency was above 20.6 µM.
